Integrin act MD = qHTS for Activators of Integrin-Mediated Alleviation for Muscular Dystrophy. alpha7betagal myoblasts, beta-gal FDG fluorescence, 48 h. Potency, µM (highest dose often 38.3 µM), for the others: top-dose activation, usual class: activators. 350,000 tested, 0.064% active. AID 624291, 2012;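 further: potency means the concentration at half of the fitted maximal effect; 100% = response of the positive control SU9516; nearly all actives have a fitted effect of over 60% in size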
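alpha7betagal+/- myoblasts (passage 13, 250/well) treated 48 h at 37C with compounds at 1:260 dilution of DMSO stock. Lysed, then beta-galactosidase activity read as FDG fluorescence (ex 480/em 540) after 30 min, with pre-read for autofluorescence.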
BRCA1 expr act = qHTS Assay to Identify Small Molecule Activators of BRCA1 Expression; MCF7-BRCA1-FFLuc reporter, luminescence, 48 h; response scale: scaled: vehicle 0%, 10 µM genistein 100%; 380,000 tested, 1.1% active; Potency, µM (series often up to 46.1 µM), without a hit: at the highest dose activation, actives largely listed as activators; further: potency means the concentration at half of the fitted maximal effect; nearly all actives have a fitted effect of over 80% in size
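Activators of BRCA1 expression were detected as increased firefly luciferase luminescence in engineered MCF7 cells after 48 h compound incubation. Signals were scaled to genistein 10 microM as full activation.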
PKM2 activator = qHTS Assay for Activators of Human Muscle isoform 2 Pyruvate Kinase. Pyruvate kinase PKM (Homo sapiens), P14618. purified PKM2, Kinase-Glo ATP luminescence, activation; response scale: 0% is enzyme alone, no compound. Potency, µM (titrated, usually from 57.5 µM), for the others: top-dose activation, actives largely listed as activators. 260,000 tested, 0.34% active. AID 1631, 2009; further: potency means the concentration at half of the fitted maximal effect; on the % scale 0 is the no-effect control and ±100 the full control effect; nearly all actives have a fitted effect of over 55% in size
Target sequence (P14618 whole entry, looked up, canonical isoform): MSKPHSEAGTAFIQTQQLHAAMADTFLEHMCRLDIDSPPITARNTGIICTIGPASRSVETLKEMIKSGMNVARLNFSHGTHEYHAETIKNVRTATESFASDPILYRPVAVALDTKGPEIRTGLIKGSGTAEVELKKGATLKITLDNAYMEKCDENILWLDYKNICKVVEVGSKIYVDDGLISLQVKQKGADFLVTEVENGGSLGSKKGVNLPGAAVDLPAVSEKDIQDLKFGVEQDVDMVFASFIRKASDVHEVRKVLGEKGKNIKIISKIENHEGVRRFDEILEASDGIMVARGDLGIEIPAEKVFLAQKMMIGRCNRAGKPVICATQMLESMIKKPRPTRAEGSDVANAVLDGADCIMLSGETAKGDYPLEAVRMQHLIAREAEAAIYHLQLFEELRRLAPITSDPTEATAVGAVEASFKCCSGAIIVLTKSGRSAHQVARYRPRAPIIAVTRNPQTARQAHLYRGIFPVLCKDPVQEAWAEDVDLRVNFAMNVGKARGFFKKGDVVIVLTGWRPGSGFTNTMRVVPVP
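Purified hPK-M2 (>95% pure) converted ADP (0.1 mM final) to ATP with 0.5 mM PEP in 50 mM imidazole pH7.2, KCl, MgCl2, Tween 20, BSA; 1 h at room temperature. ATP detected by Kinase-Glo luminescence.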
IL-2 act = qHTS of IL-2 Activators; IL-2 activation reporter assay, cell-based qHTS; stimulated with anti-CD3/CD4/CD28 beads; in transgenic mouse T cells; activation, % (series mostly up to about 46 µM); 360,000 tested, 0.065% active; in the data active means activation above about 50%; inconclusive means mostly about 30% to 49%; further: 0% is about no effect
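EGFP and DsRed fluorescence is measured by plate cytometry in unstimulated transgenic mouse T cells exposed to compound for 60 minutes, then stimulated 18 hours at 37 degrees C with anti-CD3/anti-CD4 beads plus anti-CD28.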
Apoferritin bind = qHTS Assay for Identification of Novel General Anesthetics. apoferritin/1-aminoanthracene competitive binding, fluorescence. Potency, µM (titrated, usually from 77.5 µM), inactives show at the top dose activity change, negative = displacement, most hits filed as inhibitors. 350,000 tested, 0.074% active. AID 485281, 2010; further: potency means the concentration at half of the fitted maximal effect; on the % scale 0 is the no-effect control and ±100 the full control effect; nearly all actives have a fitted effect of over 20% in size
Target sequence (P02791 2-175 limits assumed): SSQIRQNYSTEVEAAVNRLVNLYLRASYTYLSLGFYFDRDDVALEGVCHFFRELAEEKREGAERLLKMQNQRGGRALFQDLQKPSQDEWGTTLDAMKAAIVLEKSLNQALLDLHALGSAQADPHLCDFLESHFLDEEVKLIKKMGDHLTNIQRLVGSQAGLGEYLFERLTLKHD
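10 uM apoferritin + 50% sat. 1-AMA, PBS; cpd 10 min RT; Ex380/Em535 endpoint; normalized to free probe vs complex; 4-param Hill fit; propofol titration as pos. ctrl.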
* marks the source's active call; other numbers are inactive results; ? = inconclusive; . = not tested or not shown; [ ] = another dose, or the depositor's remark. Only some compounds are listed: those with a hit (about 1.3% of all), similar ones and a draw of the others. Unless noted, the call rests on the fitted dose curve; in most records, active means well fitted curve in the direction sought with a large enough effect; inconclusive means small, poorly fitted or top-dose-only effect, or another doubt; inactive means no such curve, though single readings can be large; an effect the other way counts as inactive or inconclusive.

SMILES	Integrin act MD	BRCA1 expr act	PKM2 activator	IL-2 act	Apoferritin bind
COc1cccc(C(=O)N(C)C(C)c2nc3ccccc3s2)c1 (stereo not given)	-2%	9%	2%	-1	-17%
CCSC(=O)N1CCN(/[N+]([O-])=N/Oc2ccc([N+](=O)[O-])cc2[N+](=O)[O-])CC1	.	-23%	.	.	.
COc1ccc(CC(=O)Nc2ccc(C(N)=O)cc2)cc1	8%	-5%	-1%	1	-1%
N#CCC(=O)N/N=C/c1ccc(OS(=O)(=O)c2ccccc2)cc1	6%	4%	8%	1	-1%
COc1cc(/C=c2\sc3nc(=O)c(-c4ccccc4)nn3c2=O)ccc1OCCC(C)C	-13%	22%	1%	100*	0%
COc1ccc2nc(N3CCCCC3)c(C#N)cc2c1	16%	11µM*	14%	0	234%
NC(=O)c1cc(Cc2ccccc2)sc1NC(=O)c1ccco1	-8%[7.66 µM]	7.9µM*	-8%	-2	-3%
CN1CCS/C1=C/C=C1\SC(=S)N(CC(=O)O)C1=O	-1%	3%	-1%	-1	-11%
O=c1c2ccccc2sc2ccc(NCCCN3CCOCC3)cc12	-19%	11µM*	.	-1	.
COc1ccccc1NS(=O)(=O)c1cccc(NC(=O)c2[nH]c(C)c(C(C)=O)c2C)c1	15%	-85%	13µM*	-1	-17%
Cc1cccc(N2C(=O)C(CC(=O)Nc3cccc(F)c3)N(Cc3cccs3)C2=O)c1 (stereo not given)	.	.	.	.	4%
Nc1nnc(/C=C/c2cccc([N+](=O)[O-])c2)s1	21%	16µM*	5%	3	-9%
CN1CCSc2ccc(C(=O)Nc3cc(F)ccc3F)cc21	14%	13µM*	0%	-1	17%
C/C(=N\O)c1ccc2c3c([nH]c2c1)CCCC3	10%	10µM*	-9%	0	7%
Nc1nc2ccccc2cc1-c1cccs1	-3%	3.2µM*	.	0	-9%
C/C=C1\COC(C(=O)NCCOCCO)(C(F)(F)F)C=C1C=C1CCCCC1 (stereo not given)	.	.	.	.	-11%
CCc1ccc(OCc2nnc(-c3ccccc3Br)o2)cc1	-30%	15%	.	0	.
COc1ccc(-c2nnc(C3CCN(C(=O)c4ccccc4F)CC3)o2)cc1	.	.	.	.	-1%
COc1ccc(/C=C(\NC(=O)c2ccc(C)cc2)C(=O)Nc2ccc(C(=O)O)cc2)cc1	11µM*	33%	.	-5	1%
c1ccc(NC2=Nc3cccc4cccc2c34)cc1	12%	-13%	4%	0	?
CCc1nnc(NC(=O)c2ccc3c(c2)C(=O)N(C(C)(C)C)C3=O)s1	2%	14µM*	-12%	3	-9%
O=C(Cc1ccc(Br)cc1)c1ccc(O)cc1O	19%	11µM*	0%	0	?
CC1CCc2c(sc(/N=C/N(C)C)c2C#N)C1 (stereo not given)	-27%	13µM*	1%	-1	-16%
CCOC(=O)Nc1nnc(-c2cccc(OC)c2)s1	8%	51%	-3%	0	-6%
O=C(COc1ccccc1)Nc1nc2ccccc2[nH]1	-7%	13µM*	1%	0	-14%
SMILES	Integrin act MD	BRCA1 expr act	PKM2 activator	IL-2 act	Apoferritin bind
Cc1c(-c2ccccc2)[nH]n2c(=O)c3c(nc12)CCCC3	-1%	3.2µM*	5%	0	-7%
O=C(CCSc1ccc(Cl)cc1)N1CCOCC1	18%	7.9µM*	0%	-1	-3%
CCC(Sc1nncn2c1cc1occc12)C(=O)Nc1ccc(C)c(Cl)c1 (stereo not given)	.	.	.	.	-12%
Cc1nn(-c2ccccc2)c(/N=C/c2ccccc2O)c1-c1ccccc1	15%	13µM*	-21%	-2	-12%
O=C(CSc1ccccc1)N1CCN(S(=O)(=O)c2ccccc2)CC1	29%	38%	2.8µM*	-1	-20%
Cc1ccc(NC(=O)Nc2ccc(F)cc2)cc1Cl	?	2.8µM*	-4%	-1	-2%
Cc1cccc(NC(=O)c2ccccc2NC(=O)C2CCCCC2)c1C	-1%	-26%	28µM*	-2	-2%
Clc1cccc(CNc2ncnc3nc[nH]c23)c1	.	6%	.	.	.
Fc1ccc(CSc2ccc(-c3ccco3)nn2)cc1	9%	7.1µM*	3%	2	-9%
Cc1csc(NC(=O)c2ccc3c(c2)OCO3)n1	3%	?	-27%	1	-5%
Cc1cc(F)ccc1OC1C=CC(c2ccc3c(c2)OCO3)OC1CO (stereo not given)	.	.	.	.	-16%[15.3 µM]
CC(=O)c1ccc(OC(C)c2nc3ccccc3s2)cc1 (stereo not given)	-5%	6.3µM*	.	-2	4%
O=C(NC1CCc2ccccc21)c1cc(COc2ccc(F)cc2Cl)on1 (stereo not given)	?	0%	-2%	0	?
C/C=C\C=C/C(=O)Nc1cccc(C2=NOC3(C2)C[C@@H](C(N)=O)N(C(=O)COc2ccc(Cl)cc2)C3)c1 (stereo not given in full)	-28%	-5%	16µM*	0	-11%
Cc1c(C)c(C)c(/C=C/c2ccnc3ccccc23)c(C)c1C	.	-15%	.	.	.
Cc1ccc(S(=O)(=O)N2CCN(c3nc(Nc4ccccc4O)nc4ccccc34)CC2)cc1	.	27%	.	.	.
O=[N+]([O-])c1cccnc1NCCNc1ncc(C(F)(F)F)cc1Cl	-13%	2.5µM*	15%	-1	?
CCc1nnc(NC(=O)CSc2nc(C)c3c(c2C#N)CCCC3)s1	11%	-23%	10µM*	-2	-7%
O=C(Nc1ccc(N2CCOCC2)cc1Cl)C1CCN(C(=O)OCc2ccccc2)CC1	0%	30%	3%	0	-9%
N#C/C(=C\c1cccs1)C(=O)Nc1ccccn1	-13%	10µM*	-18%	2	-1%
CCC(=O)N1CCc2cc(Br)cc(S(=O)(=O)N3CCCC(C(=O)Nc4ccc(C)c(F)c4)C3)c21 (stereo not given)	.	-24%	.	.	-1%
O=S(=O)(Nc1cccc(-c2ccc(N3CCCCCC3)nn2)c1)c1ccccc1F	-19%	13µM*	6%	7	-6%
CCN(CC)c1ccc2cc(-c3nc(-c4cccs4)no3)c(=O)oc2c1	.	.	.	.	-10%
O=C(NCCc1ccccc1)c1ccc(-c2ccccc2C(F)(F)F)o1	-2%	11%	-1%	-1	2%
Cn1cc(S(=O)(=O)N2CCc3ccccc32)cc1C(=O)Nc1ccc(C(F)(F)F)cc1	.	.	.	.	0%
Cc1ccc(-c2csc(NC(=O)CSc3nc(C)cs3)n2)cc1	0%	11µM*	-21%	-1	51%

Screening results: PubChem, National Center for Advancing Translational Sciences (NCATS)
